Compound activity deposited in PubChem BioAssay by National Center for Advancing Translational Sciences (NCATS).
Sampled rows, rich in hits. Any-hit rate of the full collection: about 2.2%.
FMDV inh: High Throughput Screening for Foot and Mouth Disease Virus Antivirals. FMDV antiviral cell-based qHTS. Potency, µM (doses to about 57.9 µM), for the others: top-dose activity change, negative = inhibition, most hits filed as inhibitors. 1.2% of 410,000 active; calls by dose curve; tested in HEK293T cells; further: read-out not given here; nearly all actives have a fitted effect of over 45% in size
Vaccinia mCherry: qHTS for Stage-Specific Inhibitors of Vaccinia Orthopoxvirus: mCherry Reporter Primary qHTS; Vaccinia virus mCherry reporter infection, fluorescence; 0.63% of 310,000 active; Potency, µM (top dose mostly 36.5 µM), for inactives: top-dose activity change, negative = inhibition, actives largely listed as inhibitors; AID 720579, 2013; calls by dose curve; tested in A549 cells; further: nearly all actives have a fitted effect of over 35% in size
Vaccinia Venus: qHTS for Stage-Specific Inhibitors of Vaccinia Orthopoxvirus: Venus Reporter Primary qHTS; Vaccinia virus Venus reporter expression, fluorescence; Potency, µM (series often up to 36.5 µM), inactives show at the highest dose activity change, negative = inhibition, most hits filed as inhibitors; 0.46% of 330,000 active; AID 720580, 2013; calls by dose curve; tested in A549 cells; further: nearly all actives have a fitted effect of over 30% in size
Giardia FBPA inh: qHTS Assay for Inhibitors of Fructose-1,6-bisphosphate Aldolase from Giardia Lamblia. A8B2U2. purified Giardia FBPA. Potency, µM (highest dose often 59.6 µM), inactives show top-dose activity, negative = inhibition, actives largely listed as inhibitors. 0.71% of 290,000 active. AID 2451, 2010; active means well fitted inhibition curve with a large enough effect; inconclusive means small, poorly fitted or top-dose-only effect, or effect the other way; further: nearly all actives have a fitted effect of over 55% in size
Target sequence (A8B2U2 whole entry, looked up): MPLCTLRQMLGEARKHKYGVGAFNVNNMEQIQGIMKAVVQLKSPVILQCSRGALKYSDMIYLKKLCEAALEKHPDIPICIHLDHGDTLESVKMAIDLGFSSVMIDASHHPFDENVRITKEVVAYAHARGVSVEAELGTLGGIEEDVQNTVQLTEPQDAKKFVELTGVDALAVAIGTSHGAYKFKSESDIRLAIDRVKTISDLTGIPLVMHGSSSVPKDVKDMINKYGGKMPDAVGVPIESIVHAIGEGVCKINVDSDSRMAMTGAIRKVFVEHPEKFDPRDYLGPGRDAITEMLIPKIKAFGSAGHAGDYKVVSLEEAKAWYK
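40 nM FBPA preincubated 10 min at RT with compound (up to 57.5 uM final), then substrate plus GAPDH/TPI/NAD/arsenate coupling and diaphorase/resazurin added. Fluorescence read after 20 min at RT, 525/598 nm.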
* hit, by the source's call; [ ] = remark or other dose. On the % scale 0 is the no-effect control and ±100 the full control effect; potency means the concentration at half of the fitted maximal effect.

Cc1ccc(S(=O)(=O)Nc2cc3c(cc2Cl)n(C)c(=O)c(=O)n3C)cc1 was read as FMDV inh 18%, Vaccinia mCherry -2% and Vaccinia Venus 5%.
Screening NC(CSSCC(N)C(=O)O)C(=O)O (configuration not stated) returned Giardia FBPA inh 0%.
For CNC(=O)COc1ccccc1C(=O)Nc1ccccc1 the results were Vaccinia mCherry 0% and Vaccinia Venus -9%.
`CCc1ccc(N2C(=O)NC(=O)/C(=C\C=C\c3ccco3)C2=O)cc1` gave FMDV inh 25µM* and Giardia FBPA inh -17%.
NC(=S)N/N=C/c1ccc2c(c1)OCCO2 was read as FMDV inh 46%, Vaccinia mCherry 11µM*, Vaccinia Venus 10µM* and Giardia FBPA inh inconclusive.
Screening CCOc1ccc(NC(=O)NCc2ccccn2)cc1 returned FMDV inh 28% and Giardia FBPA inh -4%.
Screening COc1cc(=O)n2c(c1C(=O)NCc1ccco1)CCN(C(=O)c1c(F)ccc(F)c1F)CC2 returned FMDV inh 13%, Vaccinia mCherry inactive and Vaccinia Venus 0%.
For COC(=O)c1ccc(C(=O)N2CCc3c(C(=O)NC(C)c4ccco4)c(OC)cc(=O)n3CC2)cc1 (configuration not stated) the results were FMDV inh 18%, Vaccinia mCherry -12% and Vaccinia Venus 0%.
Screening Cn1c(SSc2ccc(-c3cccnc3)n2C)ccc1-c1cccnc1 returned FMDV inh inconclusive, Vaccinia mCherry 13µM* and Vaccinia Venus inconclusive.
Screening CN(C)c1ccc(C=c2c3ccccc3n3c2c2c([n+]3C)CCCC2)cc1 returned FMDV inh 6.3µM*, Vaccinia mCherry 3.2µM* and Vaccinia Venus 6.3µM*.
Screening Cc1n[nH]c(=S)n1/N=C/c1ccc(-c2ccccc2[N+](=O)[O-])o1 returned FMDV inh -12%, Vaccinia Venus -30% and Giardia FBPA inh -11%.
Screening Cc1nn(-c2nc3ccccc3[nH]2)c(=O)c2ccccc12 returned FMDV inh 0.79µM*, Vaccinia mCherry inactive, Vaccinia Venus -20% and Giardia FBPA inh -5%.
Screening COc1ccc(-n2c(=O)c3ccccc3c3ccccc3c2=O)cc1 returned FMDV inh inconclusive, Vaccinia mCherry -13%, Vaccinia Venus -24% and Giardia FBPA inh -6%.
Cc1c(C(=O)NCC2CCCN(C)C2)cnn1-c1ncc2c(n1)-c1ccccc1CCC2 (configuration not stated) was read as FMDV inh 0%, Vaccinia mCherry -15% and Vaccinia Venus -12%.
For C[N+]1=C(/C=C/Nc2ccccc2Cl)C(C)(C)c2ccccc21 the results were FMDV inh -28%, Vaccinia mCherry 34%, Vaccinia Venus 104% and Giardia FBPA inh 10%.
O=C(N/N=C/c1ccccn1)c1sc2ccccc2c1Cl was read as FMDV inh 11% and Giardia FBPA inh 5µM*.
For CC1=NN(c2ccc(C(=O)O)c(N)c2)C(=O)C1 the results were FMDV inh 37%, Vaccinia mCherry inactive, Vaccinia Venus -15% and Giardia FBPA inh 7.1µM*.
Screening O=C(CCCn1c(=O)oc2ccccc21)N1CCc2ccccc2C1 returned FMDV inh 41%, Vaccinia mCherry -14%, Vaccinia Venus -8% and Giardia FBPA inh 3%.
O=C(N/N=C\c1c(O)ccc2ccccc12)c1ccc(Cn2cccn2)o1 was read as FMDV inh inconclusive, Vaccinia mCherry 4.5µM*, Vaccinia Venus inconclusive and Giardia FBPA inh -9%.
`CCC(=O)N1CCN(c2ccc(NC(=O)c3ccc([N+](=O)[O-])o3)cc2Cl)CC1` gave FMDV inh inconclusive, Vaccinia mCherry 13µM*, Vaccinia Venus 11µM* and Giardia FBPA inh -28%.
`CC[C@H](C)[C@H](NC(=O)[C@H](Cc1ccc(O)cc1)NC(=O)[C@H](Cc1cnc[nH]1)NC(=O)[C@H](CCCNC(=N)N)NC(=O)[C@H](CC(C)C)NC(=O)[C@H](C)NC(=O)[C@H](CO)NC(=O)[C@H](Cc1ccc(O)cc1)NC(=O)[C@H](Cc1ccc(O)cc1)NC(=O)[C@H](CCCNC(=N)N)NC(=O)[C@H](C)NC(=O)[C@H](CCSC)NC(=O)[C@H](CC(=O)O)NC(=O)[C@H](CCC(=O)O)NC(=O)[C@H](C)NC(=O)[C@@H]1CCCN1C(=O)[C@H](C)NC(=O)[C@H](CC(=O)O)NC(=O)[C@H](CCC(=O)O)NC(=O)CNC(=O)[C@@H]1CCCN1C(=O)[C@H](CC(N)=O)NC(=O)[C@H](CC(=O)O)NC(=O)[C@@H]1CCCN1C(=O)[C@H](CCCCN)NC(=O)[C@H](CO)NC(=O)[C@@H]1CCCN1C(=O)[C@@H](N)Cc1ccc(O)cc1)C(=O)N[C@@H](CC(N)=O)C(=O)N[C@@H](CC(C)C)C(=O)N[C@@H](CC(C)C)C(=O)N[C@H](C(=O)N[C@@H](CCCNC(=N)N)C(=O)N1CCC[C@H]1C(=O)N[C@@H](CCCNC(=N)N)C(=O)N[C@@H](Cc1ccc(O)cc1)C(N)=O)[C@@H](C)O` gave Giardia FBPA inh -2%.
Screening O=C(Cc1ccc(OCc2ccccn2)cc1)NO returned Vaccinia mCherry 14% and Vaccinia Venus -11%.
Screening Cc1ccc(CNC(=O)COC(=O)c2ccccc2OCC(=O)Nc2ccc(Br)cc2)cc1 returned Vaccinia mCherry inactive and Vaccinia Venus -14%.
`COc1cccc2c(=O)c3c([nH]c12)OC(C)(C)C3` gave FMDV inh -6%, Vaccinia mCherry -11% and Vaccinia Venus -14%.
